Drawing on the supplement of paper PMC6555819, this text covers PBM binding z-score for 40 sequences.

The test relates to FXR:RXRa (NR concentration 270 nM, RXRa partner concentration 90 nM). Nature of the test: PBM binding z-score (relative to random genomic background probes); higher = stronger binding; sequences stand for … in GC…GCGATTGACAGCGTAGAATGAAGG
The method in brief:
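Random background probes are the reference for binding z-scores. These scores derive from regression-normalized fluorescence on custom Agilent 4×180K protein-binding microarrays incubated 1 h with ligand-free nuclear receptor dimers. Binding was detected with antibodies against each partner (one per run).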
TGAATGAGGTTAAAGATCTGGGAACGTGGCGTCG displayed a PBM binding z-score of 2.5. CTCGCAAGGTCGGTTGAGGTGAGTATACGGATAA: the PBM binding z-score worked out at 0.755. Sequence CCACACAGGTGAAAGGTAACTCAGTCTGGTACGC displayed a PBM binding z-score of 1.02. To CCTACTGCGCCAAGGTCATTGATCAGTCAAAGCA belongs 3.5; to TCTATTAGTTGAAGTGCAACCGACGAGTCCGTTT, 0.802. Next, AGAACGAGGGCAATGAGTAGATAGCACGGGTGGC: 0.288; TTGCCAAGGTGAAGGTCGTTGATCCCTCTGTAGA: 2.38; TCTAGTTGGTCACGGAGGTCACACACGACGGGTA: 3.14. In the case of ACAGACAGGTTAGTGAAGGTAACTCAGCTGGACG, the PBM binding z-score worked out at 0.616. Next, GCGATTGGGGCAAAGCAGGTTACCATAAGGTTGG: 0.351. Take ATCTCTAGGTAAGACTCCGTTCAGTGAAGAACGC: the PBM binding z-score was determined as 0.49.

CCGACTGGGCCACGAAAGGTCATTGATTCAGTGA registered a PBM binding z-score of 3.33. AATACAGGGTCATTGTAGGCCAGAGTACGCACAG showed a PBM binding z-score of 7.11. As for TTACCAAGGTGAGCTGAGGTCGTGGATCCAACTC, the PBM binding z-score was 1.09.

As to TCTATTAGTTGATTAGGGCAACCGCAACAGCGGA, the PBM binding z-score was determined as 0.86.

In the case of AGTCAAAGTTCATCTAGGTAACCTAAGATATGCT, the PBM binding z-score stood at 6.25. For TCAGACAGGTGAAGGTAACGCAGGTACGCAGTCG, the PBM binding z-score worked out at 0.226. Next, AGAATGAGGTTATATGTAGATCAGGGAAGAAAGT: 2.11. In the case of GCTCGGAGGACAAGGTCAGAGATTTGTCCGTAGA, the PBM binding z-score amounted to 1.22. Consider TCTGCTAGGTCAGTTGGTCAGGTAACGAGCTGCC, for which the PBM binding z-score was 1.03. CCTCGGAGGACTACAGGAGGTCAGAGCTGCCAGA displayed a PBM binding z-score of 0.709. To GGAACGACGGCAAGTTGATAGCAGAGTTTGATGG belongs -0.255. Consider ATCTCTAGGTAAAGATAGTTCTGTGAATGCAAAT, for which the PBM binding z-score turned out to be 0.34. In the case of CGTCCAGGGTCAGAGAGGTCAGTGAATGCCGAGT, the PBM binding z-score was found to be 5.65. TCTAGTTGGTCACGGAGGTCACACCCGACGGGTA registered a PBM binding z-score of 3.19.

The sequence TCATATAGGTAAATGCTAAGTGAAAGTCCGATCT had a PBM binding z-score of 1.1. The sequence TCTGCTAGGTCAGCTGGTCAGCTAACGAGCTGCC came in with a PBM binding z-score of 1.35.

Sequence CTACCAAGGTGAACAAGGGCGTTGATTACTATTC registered a PBM binding z-score of 0.636.

The sequence AGTCAAAGTTCAAGACGAGGTAACGTAAAGCACG registered a PBM binding z-score of 6.21.

Sequence GCTGCTAGGTCAGGTTGATCAGCTAACGGGTACG registered a PBM binding z-score of 1.01. CCTTACGGGTCAAGGTTTTAGCACGGGTGGTACG returned a PBM binding z-score of 4.88. For the sequence TGAATGAGGTTATGAGATCAGGGAACGTTGCAAA, the PBM binding z-score is 1.67.

For AGAACGAGGGCACGCTGAGTTCATAGCAGAGTAG, the PBM binding z-score stood at 2.2. Consider AGTCAAAGTTCACTAGGTAACCTAAGATTCAGCT, for which the PBM binding z-score worked out at 5.37. Next, GTACCAAGGTGAATAGGTCGTGGATGAGTAGGCG: 1.25; CTCCAAAGGTCGTGCTCAGGTGAGTATACCAAAC: 5.95. In turn, TGATATAGGTAAACAGGTGAAAGTCCGTAAGTTA registered a PBM binding z-score of 0.277. To TCTATTAGTAGATTAGGGCAACCGAAACAGCGGA belongs 0.325.

Turning to CGTCCAAGGTCATAGGAGGTCAGTGAGGACAGAT, the PBM binding z-score came out at 7.69. To TCTCGGAGGACACGGAAGGTCAGAGCTCGACATC belongs 2.08.
